The values below come from PubChem BioAssay (NCATS).

Experiment [1] is described as follows: AP1 Signaling Pathway (AID 357; active means well fitted curve in either direction with a large enough effect, not every such curve was filed as active;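 further: ME-180 reporter cells stimulated with EGF at its EC50 level; on the % scale 0 is the no-effect control and ±100 the full control effect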). The method in brief:
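A ratiometric CCF4 readout (405 nm excitation; 460 and 530 nm emission) quantified AP-1-driven beta-lactamase in ME-180 cells after 5 h with compound and EC50 EGF; AC50 values were derived for activators and inhibitors.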

A short description of experiment [2]: NFAT Signaling Pathway (AID 444; active means well fitted curve in either direction with a large enough effect, not every such curve was filed as active;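 further: carbachol stimulus at about its EC50 of 1 µM final; on the % scale 0 is the no-effect control and ±100 the full control effect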). Conditions: Jurkat NFAT-bla M1, carbachol, beta-lactamase ratio, 5 h; at 17.2 µM (top of the series) unless noted. The method in brief:
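Jurkat cells carrying an NFAT-driven β-lactamase reporter and co-transfected muscarinic M1 receptor were treated with compound plus carbachol (1 uM final, an EC50 level) for 5 h at 37 °C. CCF4 loading followed for 1 h at RT; 460/530 nm ratio gave %activity.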

Experiment [3] is described as follows: Stat Signaling Pathway (AID 446; active means well fitted curve in either direction with a large enough effect, not every such curve was filed as active;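 further: ME-180 cervical cancer cells given 40 pM IL-6 alongside compound; SIE-controlled beta-lactamase reporter measured as 460/530 nm FRET emission ratio; on the % scale 0 is the no-effect control and ±100 the full control effect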). The procedure, abridged:
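Overnight-plated ME-180 cells bearing a STAT Inducible Element beta-lactamase reporter; 5 h co-exposure to compound and 40 pM IL-6; values normalized to 300 pM IL-6 and 125 nM JAK inhibitor controls.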

The target of experiment [4] is Glucocorticoid receptor (Homo sapiens) (UniProt P04150). In words: GR-EFC Redistribution (AID 451; calls by dose curve; further: potency means the concentration at half of the fitted maximal effect). Particulars: CHO-K1 GR-EFC translocation, beta-gal luminescence, 2 h. The method in brief:
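CHO-K1 cells stably expressing nuclear-localized β-gal enzyme acceptor and GR fused C-terminally to the enzyme donor fragment; ligand-driven nuclear translocation restores β-gal by complementation. Compounds titrated up to 46 uM final, 2 h at 37 °C; luminescence read.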

Experiment [5] deals with Mitogen-activated protein kinase 10 (Mus musculus) (UniProt Q61831). Briefly: JNK3 AlphaScreen Assay (AID 530; active means well fitted curve in either direction with a large enough effect, not every such curve was filed as active;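 further: kinase came from lysate of stimulated human HepG2 cells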; further: potency means the concentration at half of the fitted maximal effect). The method in brief: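 Phosphorylation of biotinylated GST-cJun(1-79) at Ser73 is measured by AlphaScreen proximity luminescence. Enzyme is JNK3 in HepG2 lysates activated with interleukin-1beta and tumor necrosis factor alpha; ATP is 10 uM final.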
The target in experiment [6] is 3',5'-cyclic-AMP phosphodiesterase 4B (Homo sapiens) (UniProt Q07343). Briefly: qHTS Assay for Inhibitors of PDE-IV (AID 607; active means well fitted activation curve with a large enough effect in the main read-out, with a control signal flat, not every such curve was filed as active; further: % of control where 0% means no effect). The method in brief: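 Live HEK293 cells with a modified cyclic nucleotide-gated (CNG) channel report intracellular cAMP via membrane-potential dye fluorescence (ex 535/em 590 nm). Endogenous PDE-IV was targeted. Compounds were tested at up to 22.9 uM final; RO 20-1724 100 uM served as control.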
Background: qHTS replaces the single test concentration by a dilution series.

The nature of experiment [7]: qHTS Assay for Lipid Storage Modulators (AID 1519; calls by dose curve). Particulars: Drosophila S3 cells, BODIPY lipid droplet/cell ratio, laser cytometry, cells loaded with oleic acid; for activity change, negative = inhibition: at 25.7 µM (top of the series). The method in brief:
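Cells seeded at 5,000 per well were treated with compounds over a concentration series and loaded with oleic acid (400 uM, as added). Lipid droplet fluorescence (488 nm excitation, 500-530 nm channel) was read by laser-scanning cytometry and normalized to 20 uM Triacsin C.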

Experiment [8] addresses Ubiquitin carboxyl-terminal hydrolase 1 (Homo sapiens) (UniProt O94782). In words: Inhibitors of USP1/UAF1: Pilot qHTS (AID 504865).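 Further: rhodamine fluorescence freed from ubiquitin-rhodamine substrate followed over time; top concentration of the series differs between compounds; on the % scale 0 is the no-effect control and ±100 the full control effect; nearly all actives have a fitted effect of over 35% in size.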 The procedure, abridged:
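Kinetic fluorescence assay: 1nM USP1/UAF1, 15 min compound preincubation, then 150nM Ub-Rho; 480/540 nm.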

For experiment [9], the target named is Glucocorticoid receptor (Homo sapiens) (UniProt P04150). Briefly: GR-GFP Redistribution (AID 450;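 active means compounds whose dose series gives a full or clear partial fitted curve of increased nuclear translocation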; further: potency means the concentration at half of the fitted maximal effect). Conditions: U2OS GR-GFP nuclear translocation, laser cytometry, 2 h.
For experiment [10], the target named is ATP-dependent 6-phosphofructokinase (Trypanosoma brucei brucei) (UniProt O15648). Briefly: qHTS Assay to Find Inhibitors of T. brucei phosphofructokinase: hit validation (AID 492961).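 Further: luminescence reports ADP formed as PFK phosphorylates fructose-6-phosphate with ATP; on the % scale 0 is the no-effect control and ±100 the full control effect.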 The method in brief: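 Reaction: 0.1 M triethanolamine pH 8.0, 5 mM MgCl2, F6P 0.5 mM, ATP 0.1 mM, PFK 1.25 nM, 45 min RT. Read-out: ADP-Glo luminescence. Analysis: concentration-response fits, classed by r2 and efficacy.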

Experiment [11] concerns the target Luciferin 4-monooxygenase (Photinus pyralis) (UniProt P08659). In words: Biochemical firefly luciferase enzyme assay for NPC (AID 624030).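 Further: purified P. pyralis luciferase at 10 nM with luciferin and ATP substrate; 0% = DMSO and -100% = full luciferase inhibition by PTC124 control; nearly all actives have a fitted effect of over 70% in size.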 The procedure, abridged:
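Counter-screen for direct inhibition of the luciferase enzyme by approved-drug library compounds, run at 10 nM enzyme in 50 mM Tris acetate (final). Luminescence was read within 5 min of enzyme-buffer addition and normalized to PTC124 versus DMSO (0%).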

The nature of experiment [12]: qHTS profiling for inhibitors of Plasmodium falciparum proliferation (AID 504749).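 Further: 0% = DMSO vehicle and full inhibition = artemisinin control; nearly all actives have a fitted effect of over 60% in size.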 Particulars: P. falciparum in erythrocytes, SYBR Green DNA, 72 h, at 12.8 µM (top of the series). The procedure, abridged: (§1)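 Quantitative HTS: compounds pinned into medium, infected erythrocytes added (0.3% parasitemia, 2.5% hematocrit), 72 h culture at 37 C under 5% CO2. Saponin/Triton lysis with SYBR Green I, overnight RT, then fluorescence read.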

The subject of the next experiment is C2A. The description is as above. Conditions: P. falciparum in erythrocytes, SYBR Green DNA, 72 h; series mostly up to 12.8 µM. The method in brief: as §1
In another experiment the test system is CP217. The description is as above. Particulars: P. falciparum in erythrocytes, SYBR Green DNA, 72 h; series mostly up to 12.8 µM. The procedure, abridged:
as §1

Another experiment deals with CP238. Described as above. Particulars: P. falciparum in erythrocytes, SYBR Green DNA, 72 h; series mostly up to 12.8 µM. The method in brief: as §1
The next experiment concerns CP250. The description is as above. Conditions: P. falciparum in erythrocytes, SYBR Green DNA, 72 h; series mostly up to 12.8 µM. The method in brief: as §1
For another experiment, the system named is CP252. The description is as above. Particulars: P. falciparum in erythrocytes, SYBR Green DNA, 72 h; series mostly up to 12.8 µM. The method in brief:
as §1

For the next experiment, the system named is FAB9. The experiment is described as above. Particulars: P. falciparum in erythrocytes, SYBR Green DNA, 72 h; series mostly up to 12.8 µM. The procedure, abridged: as §1
The test system of another experiment is HB3. The description is as above. Conditions: P. falciparum in erythrocytes, SYBR Green DNA, 72 h; series mostly up to 12.8 µM. The procedure, abridged:
as §1

Another experiment has as its system SC27B. The description is as above. Conditions: P. falciparum in erythrocytes, SYBR Green DNA, 72 h; series mostly up to 12.8 µM. The method in brief: as §1
The mark [13] stands for this setting: measured here: cell count channel max response.
Setting [14] is: measured here: lipid channel max response.

Results filed as inconclusive are left out. Calls of active or inactive are those of the source. Unless noted, the call rests on the fitted dose curve; in most records, active means well fitted curve in the direction sought with a large enough effect; inconclusive means small, poorly fitted or top-dose-only effect, or another doubt; inactive means no such curve, though single readings can be large; an effect the other way counts as inactive or inconclusive.

Sequence of Glucocorticoid receptor (Homo sapiens) (P04150 whole entry, looked up, the tested form may be a part): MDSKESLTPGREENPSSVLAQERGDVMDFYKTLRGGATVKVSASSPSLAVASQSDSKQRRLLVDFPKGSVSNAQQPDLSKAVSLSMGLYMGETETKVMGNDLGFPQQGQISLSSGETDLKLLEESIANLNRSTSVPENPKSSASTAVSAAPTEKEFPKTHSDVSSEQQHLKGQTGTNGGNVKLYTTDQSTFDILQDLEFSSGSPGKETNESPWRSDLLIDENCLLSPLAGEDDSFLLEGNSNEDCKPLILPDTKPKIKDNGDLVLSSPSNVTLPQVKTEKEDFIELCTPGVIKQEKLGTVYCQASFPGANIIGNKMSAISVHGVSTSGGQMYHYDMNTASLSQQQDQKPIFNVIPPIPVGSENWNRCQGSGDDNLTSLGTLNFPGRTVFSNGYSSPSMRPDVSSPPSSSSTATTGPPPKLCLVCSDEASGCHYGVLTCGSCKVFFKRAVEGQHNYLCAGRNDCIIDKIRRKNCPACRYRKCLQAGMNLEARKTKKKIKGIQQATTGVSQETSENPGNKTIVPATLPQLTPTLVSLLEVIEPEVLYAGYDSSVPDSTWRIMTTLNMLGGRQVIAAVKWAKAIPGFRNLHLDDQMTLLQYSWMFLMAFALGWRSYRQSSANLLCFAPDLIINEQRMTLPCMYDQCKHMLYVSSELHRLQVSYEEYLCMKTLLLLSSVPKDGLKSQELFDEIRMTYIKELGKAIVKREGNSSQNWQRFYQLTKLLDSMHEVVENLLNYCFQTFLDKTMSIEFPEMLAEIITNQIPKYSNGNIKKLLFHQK
Sequence of Ubiquitin carboxyl-terminal hydrolase 1 (Homo sapiens) (O94782 whole entry, looked up): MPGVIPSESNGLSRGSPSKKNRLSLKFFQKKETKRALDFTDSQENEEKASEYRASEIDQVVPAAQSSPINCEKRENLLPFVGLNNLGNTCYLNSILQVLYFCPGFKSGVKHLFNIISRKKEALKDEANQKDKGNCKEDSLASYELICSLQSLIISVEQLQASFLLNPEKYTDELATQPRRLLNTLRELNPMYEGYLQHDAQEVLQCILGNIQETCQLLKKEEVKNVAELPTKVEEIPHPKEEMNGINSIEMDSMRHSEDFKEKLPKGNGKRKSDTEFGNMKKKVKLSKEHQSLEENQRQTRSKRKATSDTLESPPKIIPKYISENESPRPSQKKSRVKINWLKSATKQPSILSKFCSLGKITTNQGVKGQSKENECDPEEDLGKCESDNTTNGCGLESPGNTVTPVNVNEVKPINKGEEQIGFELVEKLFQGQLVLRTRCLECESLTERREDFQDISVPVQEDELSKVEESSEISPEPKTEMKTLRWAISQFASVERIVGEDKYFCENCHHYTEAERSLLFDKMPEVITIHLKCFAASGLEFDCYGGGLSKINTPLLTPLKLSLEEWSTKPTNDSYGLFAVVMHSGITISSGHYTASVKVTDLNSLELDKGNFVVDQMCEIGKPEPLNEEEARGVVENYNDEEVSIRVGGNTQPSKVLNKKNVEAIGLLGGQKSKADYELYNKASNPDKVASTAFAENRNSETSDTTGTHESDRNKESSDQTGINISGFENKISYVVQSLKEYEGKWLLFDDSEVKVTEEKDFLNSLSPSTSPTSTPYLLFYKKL
Sequence of 3',5'-cyclic-AMP phosphodiesterase 4B (Homo sapiens) (Q07343 whole entry, looked up): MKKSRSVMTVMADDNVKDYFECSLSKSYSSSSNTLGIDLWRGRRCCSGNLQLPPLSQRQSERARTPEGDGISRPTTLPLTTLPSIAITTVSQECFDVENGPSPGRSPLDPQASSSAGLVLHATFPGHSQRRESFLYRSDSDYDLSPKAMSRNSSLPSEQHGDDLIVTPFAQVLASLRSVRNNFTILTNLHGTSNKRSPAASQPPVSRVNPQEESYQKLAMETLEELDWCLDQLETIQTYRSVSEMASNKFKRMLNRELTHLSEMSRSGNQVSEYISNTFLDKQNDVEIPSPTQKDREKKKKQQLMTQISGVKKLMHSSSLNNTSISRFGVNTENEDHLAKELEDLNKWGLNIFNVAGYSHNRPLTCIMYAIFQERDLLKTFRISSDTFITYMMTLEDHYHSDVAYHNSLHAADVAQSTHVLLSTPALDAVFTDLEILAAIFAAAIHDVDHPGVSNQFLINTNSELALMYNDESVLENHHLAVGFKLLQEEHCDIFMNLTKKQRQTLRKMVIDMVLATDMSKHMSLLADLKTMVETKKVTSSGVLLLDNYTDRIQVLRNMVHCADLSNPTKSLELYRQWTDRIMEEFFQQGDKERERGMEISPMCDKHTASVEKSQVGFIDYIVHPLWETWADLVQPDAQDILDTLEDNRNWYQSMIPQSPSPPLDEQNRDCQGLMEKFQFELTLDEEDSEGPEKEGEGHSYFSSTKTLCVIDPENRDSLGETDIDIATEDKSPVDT
Sequence of Luciferin 4-monooxygenase (Photinus pyralis) (P08659 whole entry, looked up): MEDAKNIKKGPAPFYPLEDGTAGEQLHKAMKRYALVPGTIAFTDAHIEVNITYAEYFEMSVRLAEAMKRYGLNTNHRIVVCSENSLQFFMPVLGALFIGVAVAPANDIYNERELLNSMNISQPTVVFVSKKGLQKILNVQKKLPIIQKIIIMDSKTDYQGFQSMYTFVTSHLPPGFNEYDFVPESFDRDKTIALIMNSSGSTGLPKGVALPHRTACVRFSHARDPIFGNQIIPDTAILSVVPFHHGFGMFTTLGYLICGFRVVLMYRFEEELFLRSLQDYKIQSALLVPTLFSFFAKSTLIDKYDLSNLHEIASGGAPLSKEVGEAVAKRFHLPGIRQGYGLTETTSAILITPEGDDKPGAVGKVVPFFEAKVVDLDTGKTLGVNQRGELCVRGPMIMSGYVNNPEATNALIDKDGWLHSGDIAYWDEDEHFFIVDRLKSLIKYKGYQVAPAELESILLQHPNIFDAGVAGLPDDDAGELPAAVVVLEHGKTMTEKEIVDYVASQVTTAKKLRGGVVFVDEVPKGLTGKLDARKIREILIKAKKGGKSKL
Sequence of ATP-dependent 6-phosphofructokinase (Trypanosoma brucei brucei) (O15648 whole entry, looked up): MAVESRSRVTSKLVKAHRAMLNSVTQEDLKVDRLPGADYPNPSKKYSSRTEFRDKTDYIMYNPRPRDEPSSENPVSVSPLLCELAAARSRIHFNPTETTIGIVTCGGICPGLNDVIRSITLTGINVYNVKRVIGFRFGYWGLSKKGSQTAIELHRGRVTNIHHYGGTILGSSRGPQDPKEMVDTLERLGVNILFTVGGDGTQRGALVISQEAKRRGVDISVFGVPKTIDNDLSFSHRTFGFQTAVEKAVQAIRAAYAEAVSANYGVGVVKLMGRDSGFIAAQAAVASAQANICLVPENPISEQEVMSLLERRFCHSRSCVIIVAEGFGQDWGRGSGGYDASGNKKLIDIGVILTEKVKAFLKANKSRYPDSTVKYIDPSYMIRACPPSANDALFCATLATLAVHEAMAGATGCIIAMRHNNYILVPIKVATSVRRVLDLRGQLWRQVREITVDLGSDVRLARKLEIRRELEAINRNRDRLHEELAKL

Regarding `C[C@@H]1[C@H](C)CC[C@@]2(C(=O)O[C@H]3O[C@@H](CO[C@H]4O[C@@H](CO)[C@@H](O[C@H]5O[C@@H](C)[C@@H](O)[C@@H](O)[C@@H]5O)[C@@H](O)[C@@H]4O)[C@@H](O)[C@@H](O)[C@@H]3O)CC[C@]3(C)C(=CC[C@H]4[C@@]5(C)C[C@@H](O)[C@@H](O)[C@](C)(CO)[C@@H]5CC[C@@]43C)[C@@H]12`, the molecule was called inactive in experiment [1], in experiment [3] and in experiment [6]. Also, the activity change, negative = inhibition in experiment [2] was -1.63% (inactive); in [7], -3.24% (inactive). The Potency in [4] is > 20.6 µM (inactive). Besides, the Potency entry in [5] and in experiment [8] was “inactive” throughout. In addition, the figures for the max response in experiment [7] (setting [13]) and in experiment [7] (setting [14]) were -4% and -10.2%, respectively.
Consider `O=C1CN(/N=C\c2ccc([N+](=O)[O-])o2)C(=O)N1`, for which the outcome in experiment [1], in experiment [3] and in [6] was inactive. The activity change, negative = inhibition was -2.23% (inactive) in experiment [2] and 1.21% (inactive) in experiment [7]. The Potency in experiment [9] and in [4] was > 20.6 µM (inactive) in each case. For the same molecule, the Potency result in experiment [5] and in experiment [8] was “inactive” throughout. Further, the max response was determined as 3.28% in [7] (setting [13]) and 0.924% in [7] (setting [14]).
Turning to `C[C@@H]1C[C@H]2[C@@H]3C[C@H](F)C4=CC(=O)C=C[C@@]4(C)[C@]3(F)[C@H](O)C[C@]2(C)[C@@]1(O)C(=O)CO`, the molecule was classed as inactive in [1], in experiment [3] and in experiment [10]. In addition, the activity change, negative = inhibition in [2] was 2.6% (inactive); in experiment [7], -2.8% (inactive). Also, the Potency result (in experiment [5]; in [8]; in [11]; with C2A; with CP217; in the experiment with CP238) was “inactive” in each case. Moreover, the Potency entry with CP250, in the experiment on CP252, with FAB9, in the experiment on HB3 and in the experiment on SC27B was “inactive” in each case. In addition, the max response is 0.642% in [7] (setting [13]) and -3.99% in [7] (setting [14]). Further, the activity, negative = inhibition is 7.34% (inactive) in experiment [12] (parasite line A) and -3.91% (inactive) in experiment [12] (parasite line B).
As to `CCN1CCC[C@@H](OC(=O)C(c2ccccc2)c2ccccc2)C1`, the call in experiment [1] and in experiment [3] was inactive. The activity change, negative = inhibition in experiment [2] is -80.8% (active); in experiment [7], -6.3% (inactive). The Potency in experiment [9] and in experiment [4] was > 20.6 µM (inactive) each time. Further, the Potency entry (in [5]; in [11]; in the experiment on C2A; with CP217; in the experiment with CP238; in the experiment on CP250) was “inactive” each time. The Potency result in the experiment on FAB9, in the experiment on HB3 and with SC27B was “inactive” throughout. For the same molecule, the max response was -3.56% in [7] (setting [13]) and -10.4% in experiment [7] (setting [14]). Moreover, the activity, negative = inhibition in [12] (parasite line A) was 0.857% (inactive); in experiment [12] (parasite line B), -1.3% (inactive).
For `C[C@@H]1[C@H](C)CC[C@@]2(C(=O)O)CC[C@]3(C)C(=CC[C@H]4[C@@]5(C)CC[C@@H](O)C(C)(C)[C@@H]5CC[C@@]43C)[C@@H]12`, the result in [1], in experiment [3] and in [6] was inactive. Moreover, the activity change, negative = inhibition in experiment [2] is -17.6% (inactive); in [7], -4.31% (inactive). Further, the Potency in [9] and in experiment [4] was > 20.6 µM (inactive) each time. The Potency result in experiment [5] and in experiment [8] was “inactive” each time. The max response in experiment [7] (setting [13]) is -6.67%; in experiment [7] (setting [14]) it was -11%.
Consider `O=C(O)CCCC[C@H]1SC[C@H]2NC(=O)N[C@@H]21`, for which the call in experiment [1], in experiment [3] and in [6] was inactive. Further, the activity change, negative = inhibition in experiment [2] was 2.95% (inactive); in experiment [7] it was -3.62% (inactive). The figures for the Potency in experiment [9], in experiment [4] and in experiment [5] were > 20.6 µM (inactive), > 20.6 µM (inactive) and 0.00126 µM (active), respectively. Further, the max response in experiment [7] (setting [13]) was 5.29%; in experiment [7] (setting [14]), 0.0876%. Further, the Potency entry in experiment [8] is “inactive”.
